Screening results from PubChem.
AmpC detergent: qHTS Inhibitors of AmpC Beta-Lactamase (assay with detergent); P00811; AmpC hydrolysis of nitrocefin, absorbance 480 nm, 0.01% Triton; Potency, µM (highest dose often 114 µM), without a hit: top-dose activity change, negative = inhibition, usual class: inhibitors; 370,000 tested, 0.041% active; AID 485294, 2010;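 also: 0% = no-compound wells and -100% = no-enzyme wells; nearly all actives have a fitted effect of over 25% in size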
Target sequence (P00811 whole entry, looked up): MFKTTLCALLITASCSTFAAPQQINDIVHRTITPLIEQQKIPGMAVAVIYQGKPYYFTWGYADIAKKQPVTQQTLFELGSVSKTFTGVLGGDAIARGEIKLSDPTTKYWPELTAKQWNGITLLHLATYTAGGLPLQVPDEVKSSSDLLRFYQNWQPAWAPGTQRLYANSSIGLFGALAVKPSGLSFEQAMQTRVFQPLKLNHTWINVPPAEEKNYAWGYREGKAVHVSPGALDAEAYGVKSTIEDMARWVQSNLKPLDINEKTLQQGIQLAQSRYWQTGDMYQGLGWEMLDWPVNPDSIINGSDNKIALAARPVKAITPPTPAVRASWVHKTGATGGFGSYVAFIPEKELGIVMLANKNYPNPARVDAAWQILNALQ
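AmpC (5.3 nM in the dispensed reagent) in 20 mM phosphate pH 7.0 with 0.01% (detergent screen) or 0.0001% Triton X-100 was preincubated with compounds for 15 min at room temperature. Nitrocefin was then added from an 800 uM solution, and hydrolysis was followed at 480 nm.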
Sm TGR inh: qHTS Assay for the Inhibitors of Schistosoma Mansoni Peroxiredoxins. AID 485364, 2010. Potency, µM (highest dose often 114 µM), without a hit: top-dose activity change, negative = inhibition, usual class: inhibitors. Schistosoma mansoni thioredoxin glutathione reductase (TGR), Q962Y6. 360,000 tested, 3% active. purified TGR, DTNB reduction, TNB absorbance 405 nm; also: % is scaled to controls: 0 for no effect and ±100 for the full control effect; nearly all actives have a fitted effect of over 60% in size
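TGR 20 nM + NADPH 100 uM (dispensed conc.), cpd preinc 15 min RT; start with NADPH (500 uM addition) then DTNB (15 mM addition). Kinetic TNB absorbance, 405 nm filter. Four-parameter Hill fit across titration.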
SARS PLpro yeast: qHTS of Yeast-based Assay for SARS-CoV PLP; S. cerevisiae expressing SARS-CoV PLpro, growth rescue; Potency, µM (doses to about 32.9 µM), for the others: at the top dose activity, positive = growth rescue, most hits filed as activators; 330,000 tested, 0.19% active; AID 485353, 2010; calls by dose curve; also: 0% is about no effect; nearly all actives have a fitted effect of over 55% in size
Pf growth 48h: Primary qHTS for delayed death inhibitors of the malarial parasite plastid, 48 hour incubation; P. falciparum luciferase growth in erythrocytes, 48 h; Potency, µM (series often up to 28.7 µM), for the others: top-dose activity change, negative = inhibition, most hits filed as inhibitors; 310,000 tested, 5.9% active; AID 504832, 2011; also: % is scaled to controls: 0 for no effect and ±100 for the full control effect
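Erythrocytes infected with P. falciparum carrying an integrated firefly luciferase reporter (2% hematocrit, 0.1% parasitemia final) were exposed to compounds in RPMI 1640 with 0.5% Albumax at 37 C, 5% CO2. Growth inhibition was scored as reduced luminescence.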
AmpC no deterg: qHTS Inhibitors of AmpC Beta-Lactamase (assay without detergent). P00811. AmpC nitrocefin hydrolysis, absorbance 480 nm, 0.0001% Triton. 330,000 tested, 0.52% active. Potency, µM (titrated, usually from 57.1 µM), for inactives: top-dose activity change, negative = inhibition, most hits filed as inhibitors;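 also: plate controls were no compound for no effect and no enzyme for full effect; nearly all actives have a fitted effect of over 20% in size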
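AmpC (5.3 nM in the dispensed reagent) in 20 mM phosphate pH 7.0 with 0.01% (detergent screen) or 0.0001% Triton X-100 was preincubated with compounds for 15 min at room temperature. Nitrocefin was then added from an 800 uM solution, and hydrolysis was followed at 480 nm.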
Pf growth 96h: Primary qHTS for delayed death inhibitors of the malarial parasite plastid, 96 hour incubation; P. falciparum luciferase reporter growth, 96 h; Potency, µM (highest dose often 28.7 µM), for the others: at the highest dose activity change, negative = inhibition, actives largely listed as inhibitors; 320,000 tested, 6.9% active; AID 504834, 2011; also: % is scaled to controls: 0 for no effect and ±100 for the full control effect
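Readout is luminescence from an integrated firefly luciferase in P. falciparum. Red cells, 2% hematocrit and 0.05% parasitemia final, were cultured with compound through two parasite generations (96 hours) at 37 C, 5% CO2.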
* marks the source's active call; other numbers are inactive results; ? = inconclusive; / = no result given; [ ] = another dose, or the depositor's remark. Compounds with a hit are over-represented: about 12% of the library has one in this group of screens. Unless noted, calls follow the shape of the dose curve; as a rule, active = well fitted curve in the direction sought with a large enough effect; inconclusive = small, poorly fitted or top-dose-only effect, or another doubt; inactive = no such curve, though single readings can be large; an effect the other way counts as inactive or inconclusive. Potency is read from the fitted curve at half-maximal effect.

SMILES	AmpC detergent	Sm TGR inh	SARS PLpro yeast	Pf growth 48h	AmpC no deterg	Pf growth 96h
O=C(CSc1nnc(NC(=O)c2ccc(S(=O)(=O)N3CCOCC3)cc2)s1)Nc1ccccc1C(F)(F)F	0.5%	0.9%	6.6%	0.4%	-31.2%	-1.7%
Oc1ccc(/C=N/Nc2cc(N3CCCC3)nc(N3CCCC3)n2)cc1	-5.8%	4.9%	2.1%	?	-27.2%	2.08µM*
Cc1ccc2cc(CCNC(=O)c3cc4ccccc4o3)c(=O)[nH]c2c1C	12.2%	17.3%	-2.6%	?	-21.7%	?
COc1ccc(NC(=O)c2c(NCc3cccs3)sc3c2CCCC3)c(OC)c1	12.7%	-5.2%	/	/	/	/
O=C(Nc1ccc(Cl)c(S(=O)(=O)N2CCOCC2)c1)c1ccc2c(c1)OCCO2	?	-10.4%	-1.7%	13.1µM*	-32.1%	?
O=C(Cc1ccccc1)NCc1cccnc1	5.1%	8.1%	0.2%	38.6%	-4.4%	3.7%
Cc1ccccc1Cn1c(-c2ccc(=O)[nH]c2)nc2ccccc21	9.6%	-3.2%	3.8%	11.7µM*	31.4%	7.38µM*
CCCN(Cc1nnc(-c2ccccc2Cl)o1)C(=O)c1cc(S(=O)(=O)N2CCOCC2)ccc1F	0.0%	3.3%	-5.2%	?	134.1%	?
Cc1ccc(C(=O)NN2C(=O)C3C4C=CC(C4)[C@@H]3C2=O)cc1 (stereo partly drawn)	-7.0%	-17.1%	-4.6%	1.85µM*	-17.5%	81.6%
COc1cccc(C(=O)C2CCCN(Cc3ccc(F)cc3)C2)c1 (stereo not drawn)	-8.1%	-1.6%	-7.5%	?	-16.6%	-24.7%
Cc1ccc(OCCCCN2CCC(C)CC2)cc1	4.2%	14.2%	-0.2%	-1.2%	-1.9%	37.9%
CC(=O)Nc1ccc(C2(c3ccc(NC(C)=O)cc3)NC(=O)c3ccccc32)cc1	3.9%	-17.2%	-0.4%	1.31µM*	-2.5%	46.4%
COc1ccc(C2C(C(=O)N3CCCCC3)CC(=O)N2c2ccc(OC)cc2)cc1 (stereo not drawn)	-9.2%	2.2%	2.5%	1.65µM*	51.9%	9.28µM*
COCCn1c(SCC(=O)Nc2cccc(C(=O)OC)c2)nc2ccccc2c1=O	-19.7%	1.6%	2.5%	13.1µM*	-16.5%	49.4%
Brc1cccc(-c2cnn3c(-c4ccccc4)cc(-c4ccccc4)nc23)c1	11.5%	-3.1%	/	/	/	/
CCOc1ccc(C(=O)Nc2nnc(SCc3cc(=O)n4ccccc4n3)s2)cc1	17.7%	-1.1%	/	/	/	/
CCCCCCN1C(=O)CC(NC(=O)OCC2c3ccccc3-c3ccccc32)C/C=C\C1C(C)C (stereo not drawn)	/	/	-12.7%	/	1.4%	/
Cc1ccc(NC(=O)CSc2nncn2N)cc1C	-11.3%	-1.4%	-1.2%	0.9%	-15.0%	?
c1ccc2c(Nc3ccc4c(c3)OCCO4)c3c(nc2c1)CCCC3	?	-5.5%	9.6%	?	37.7%	?
COc1ccc(Br)cc1/C=N/NC(=O)c1cc(OC)c(OC)c(OC)c1	-10.1%	-1.4%	-14.4%	0.8%	90.5%	17.7%
COC(=O)c1ccc(NC(=S)Nc2ccccc2)cc1	5.4%	31.6µM*	-0.2%	29.4%	-12.7%	14.4%
CCOC(=O)c1[nH]c(C)c(CCC(=O)Nc2ccc(C(C)=O)cc2)c1C	18.5%	1.9%	/	/	/	/
CCc1ccccc1NC(=O)CN1C(=O)CCSc2ccc(S(=O)(=O)N3CCCC3)cc21	-8.0%	0.7%	/	/	/	/
CC(NC(=O)c1ccc([N+](=O)[O-])o1)C12CC3CC(CC(C3)C1)C2 (stereo not drawn)	-7.2%	?	-15.9%	6.57µM*	8.7%	29.0%
COc1ccc(-c2cc(C)no2)cc1S(=O)(=O)Nc1cccc(CN2CCCC2)c1	4.3%	-7.3%	2.5%	14.7µM*	-5.9%	-9.7%
SMILES	AmpC detergent	Sm TGR inh	SARS PLpro yeast	Pf growth 48h	AmpC no deterg	Pf growth 96h
COc1ccc(Cn2c(C)c(C)c(C#N)c2NC(=O)Nc2cccc(Cl)c2)cc1	-7.1%	-18.9%	-4.4%	33.5%	-29.8%	59.1%
Cc1ccccc1-c1noc(CCC(=O)Nc2cccc(C)c2C)n1	16.1%	11.0%	/	/	/	/
COC1CCN(Cc2cn(Cc3ccccc3)nc2-c2cc3ccccc3o2)CC1	-9.6%	3.1%	0.9%	10.4µM*	130.9%	10.4µM*
C/C=C/C(=O)OCC(=O)Nc1ccc(C)c(S(=O)(=O)N(C)C)c1	1.6%	44.7µM*	-6.8%	14.3%	-8.9%	1.2%
COC(=O)C1=C(c2ccc(OCc3ccccc3)cc2)C[C@@H]2CC[C@H]1N2C(=O)NC1CCN(Cc2ccccc2)CC1	6.8%	3.9%	6.4%	9.28µM*	261.4%	?
Cc1cc(C)c(COc2ccc(/C=N/n3c(C)n[nH]c3=S)cc2)c(C)c1	-14.6%	-11.8%	-38.3%	11.7µM*	-22.9%	11.9%
O=C(c1ccc(Br)cc1)N1CCN(Cc2ccccc2)CC1	?	-27.2%	-0.5%	16.1%	39.3%	19.2%
O=S(=O)(c1ccccc1F)N1CCN(Cc2cc3c(cc2Br)OCCO3)CC1	?	0.9%	0.4%	?	2.8%	8.28µM*
C[C@]12CC[C@@H]3c4ccc(O[C@@H]5O[C@H](C(=O)O)[C@@H](O)[C@H](O)[C@H]5O)cc4CC[C@H]3[C@@H]1C[C@@H](O)[C@@H]2O	-6.0%	39.8µM*	1.2%	9.1%	-7.0%	-19.6%
Cc1cc(Cn2nnnc2-c2ccncc2)cc(C)c1O	-10.8%	2.51µM*	-1.5%	8.5%	-1.5%	?
COc1ccc(N2C(=O)CC(N3CCN(c4nc5ccccc5s4)CC3)C2=O)cc1 (stereo not drawn)	-7.5%	20µM*	-18.3%	-23.4%	194.7%	4.65µM*
CNS(=O)(=O)c1cccc(C(=O)OCC(=O)c2ccc(S(=O)(=O)N3CCCCC3)cc2)c1	-9.1%	-19.1%	3.6%	13.1µM*	-43.5%	?
CCCc1cc(=O)oc2cc(C)cc(OCC(=O)NCc3cccnc3)c12	-9.6%	1.6%	11.1%	?	35.5%	10.3%
COc1ccc(/C=C/C(=O)NC(=S)NCc2ccccc2)cc1OC	2.1%	-3.5%	0.0%	-15.5%	0.6%	12.9%
COc1ccc2cc(CCNC(=O)c3cc4ccccc4o3)c(=O)[nH]c2c1	2.5%	-34.6%	0.7%	37.0%	0.0%	1.47µM*
CC(C)Cc1cc(-c2ccco2)c(C#N)c(N)n1	-16.3%	35.5µM*	1.4%	12.7%	-22.9%	17.9%
CCN1CCN(Cc2ccc(NC(=O)c3ccc(C)c(NC(=O)N4CCNC4=O)c3)cc2C(F)(F)F)CC1	-22.2%	-5.9%	-7.7%	?	67.8%	?
